PubChem BioAssay AID1851 (National Center for Advancing Translational Sciences (NCATS), 2009)
Values joined by “and” are separate entries in the source; they are usually repeats but may differ in a detail not shown here. Identical values can stand only once. Among all 16,000 compounds or so, about 2,600 (16%) were called active. Not shown: some 20% with an inconclusive outcome. Calls come from the whole dose curve; as a rule, active = well fitted curve in the direction sought with a large enough effect; inconclusive = small, poorly fitted or top-dose-only effect, or effect the other way; inactive = no such curve, though single readings can be large or run the other way. Only a sample is shown.
% is set by controls: 0 for no effect and ±100 for the full control effect.

Each compound was assayed against Cytochrome P450 2D6 (Homo sapiens) (UniProt P10635) (assay: Cytochrome panel assay with activity outcomes). Conditions: recombinant CYP, pro-luciferin dealkylation, luminescence, p450-cyp2d6; series mostly up to 57.1 µM; activity, negative = inhibition: at the top concentration.
Sequence of Cytochrome P450 2D6 (Homo sapiens) (P10635 whole entry, looked up): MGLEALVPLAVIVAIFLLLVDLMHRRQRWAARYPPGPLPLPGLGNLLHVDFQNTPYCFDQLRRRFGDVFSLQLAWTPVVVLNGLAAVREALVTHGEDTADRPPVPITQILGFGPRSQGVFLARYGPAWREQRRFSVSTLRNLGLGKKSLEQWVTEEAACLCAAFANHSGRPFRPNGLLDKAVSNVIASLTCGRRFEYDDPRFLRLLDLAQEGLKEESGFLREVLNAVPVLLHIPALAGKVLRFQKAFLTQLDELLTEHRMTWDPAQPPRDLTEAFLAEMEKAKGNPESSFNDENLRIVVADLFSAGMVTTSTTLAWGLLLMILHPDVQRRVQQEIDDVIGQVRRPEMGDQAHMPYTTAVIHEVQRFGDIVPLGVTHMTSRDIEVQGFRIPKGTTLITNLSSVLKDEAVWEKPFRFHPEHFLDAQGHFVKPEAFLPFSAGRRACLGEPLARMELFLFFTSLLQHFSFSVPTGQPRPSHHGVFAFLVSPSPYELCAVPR
C[C@@H](c1ccccc1)N1C(=O)[C@H]2[C@@H]3[C@H](O)[C@H](O)CC(=O)[C@H]3CC[C@H]2C1=O was tested, and the activity, negative = inhibition was 12.3% [at 11.4 µM] (inactive) and 1.84% [at 11.4 µM] (inactive).
For COCCNc1nc(-c2ccccc2C)nc2ccccc12, the “activity, negative = inhibition” value was -14.1% (inactive).
CCCc1cc(=O)oc2cc(OCC(=O)N3CCc4ccccc43)ccc12 was tested, and the “activity, negative = inhibition” value was 4.28% (inactive).
For CO[C@H]1COC(=O)[C@H](Cc2ccccc2)NC(=O)C/C=C\[C@@H](C)[C@H](OC)COC(=O)C/C=C\[C@@H]1C, the activity, negative = inhibition was 11.3% [at 11.4 µM] (inactive).
With Cc1cc(C2C(C#N)=C(N)Oc3n[nH]c(C)c32)c(C)s1 (stereo not drawn) the “activity, negative = inhibition” value was -4.36% (inactive).
In the case of Cc1sc(NC(=O)c2ccc(OCC(C)C)cc2)c(C(N)=O)c1-c1ccc(Cl)cc1Cl, the “activity, negative = inhibition” value is reported as 6.82% (inactive).
With CCOc1cc(CC(=O)N[C@@H](CC(C)C)c2ccccc2N2CCCCC2)ccc1C(=O)O the activity, negative = inhibition was 6.36% [at 25.6 µM] (inactive).
In the case of Clc1ccccc1CSc1nnc(-c2ccncc2)o1, the AC50 is reported as 2 µM (active).
With CCCCC(C=O)NC(=O)C(CC(C)C)NC(=O)OCc1ccccc1 (stereo not drawn) the “activity, negative = inhibition” value was -8.92% (inactive).
For Cc1cccc(C)c1NC(=S)NC(=O)CCc1ccccc1, the “activity, negative = inhibition” value was -13.9% (inactive).
With Cc1ccc(OCC(=O)Nc2ccccc2-c2ccccc2)cc1 the “activity, negative = inhibition” value was -16.6% (inactive).
With O=C(O)[C@@H]1[C@@H]2C[C@H]([C@@H](Br)[C@H]2N2C(=O)CCC2=O)[C@@H]1C(=O)O the activity, negative = inhibition was -2.86% [at 11.4 µM] (inactive).
COc1ccc(C(=O)N2CC3(CC(c4ccc(Cl)cc4)=NO3)C[C@H]2C(=O)NCC(N)=O)cc1 (stereo partly drawn) was tested, and the “activity, negative = inhibition” value was -7.18% (inactive).
COc1ccccc1C(=O)NN1C(=O)C2C3C=CC(O3)C2C1=O (stereo not drawn) was tested, and the “activity, negative = inhibition” value was 3.94% (inactive).
With CCNc1ncc2ncc(=O)n(C[C@H]3CCCO3)c2n1 the “activity, negative = inhibition” value was -8.66% (inactive).
In the case of Cc1ccc(C)c(CN2C(=O)C3CCCN3c3ccc(S(=O)(=O)N4CCOCC4)cc32)c1 (stereo not drawn), the “activity, negative = inhibition” value is reported as -30% (inactive).
In the case of CCOC(=O)c1cc(NC(=O)c2ccc(C)cc2)c(=O)oc1-c1ccccc1, the “activity, negative = inhibition” value is reported as 4.01% (inactive).
For CCOC(=O)N/N=C\c1ccc([N+](=O)[O-])o1, the “activity, negative = inhibition” value was -12.6% (inactive).
In the case of Cc1sc(NC(=O)C(C)C)c(C(=O)Nc2ccccc2)c1C, the “activity, negative = inhibition” value is reported as -25.2% (inactive).
COc1ccccc1CC(=O)O/N=C(\N)c1cccc([N+](=O)[O-])c1 was tested, and the “activity, negative = inhibition” value was -22.3% (inactive).
COc1ccc(-c2cc(C(=O)Nc3cnn(Cc4ccccc4C)c3)no2)cc1OC was tested, and the “activity, negative = inhibition” value was 0.139% (inactive).
For CS(=O)(=O)N1CCC2(CCN(C(=O)Nc3cccc(F)c3)CC2)CC1, the “activity, negative = inhibition” value was -11.1% (inactive).
CN(C)Cc1ccccc1-c1cc(Nc2ccccc2)ncn1 was tested, and the AC50 was 12.6 µM (active).
In the case of Oc1ccc(/C=N/NC(=S)NCc2ccco2)cc1, the “activity, negative = inhibition” value is reported as 2.33% (inactive).
Cc1nn(Cc2ccccc2Cl)c(C)c1NC(=O)CCCn1nc(C)c([N+](=O)[O-])c1C was tested, and the “activity, negative = inhibition” value was -6.51% (inactive).
CN(C)c1ncc2nc(-c3cc(F)cc(F)c3)c(=O)n(Cc3ccc(F)cc3)c2n1 was tested, and the “activity, negative = inhibition” value was 10% (inactive).
With CSc1nncc(/C(C)=N\Nc2ccccc2)n1 the “activity, negative = inhibition” value was -6.12% (inactive).
For Cc1sc(NC(=O)C2CCCCC2C(=O)O)c(C(N)=O)c1C (stereo not drawn), the “activity, negative = inhibition” value was -2.17% (inactive).
With Cc1cc(C)cc(NC(=O)N2CCCC2C(=O)Nc2ccc(-n3cnnn3)c(C)c2)c1 (stereo not drawn) the “activity, negative = inhibition” value was 1.05% (inactive).
In the case of Nc1nc(Br)c2c(F)cccc2c1-c1ccc(F)cc1, the “activity, negative = inhibition” value is reported as -11.7% (inactive).
CCCN1C[C@H](CSC)C[C@H]2c3cccc4[nH]cc(c34)C[C@@H]21 was tested, and the AC50 was 0.1 µM (active).
With Cc1ccccc1-c1cncnc1NCc1cccnc1 the AC50 was 15.8 µM (active).
With CC(C)Oc1ccc(C(=O)Nc2ccc(NC(=O)c3ccco3)c(Cl)c2)cc1 the “activity, negative = inhibition” value was -23.4% (inactive).
For N=c1ccn2c(n1)O[C@H]1[C@@H](OP(=O)(O)O)[C@H](CO)O[C@H]12, the activity, negative = inhibition was 10.3% [at 11.4 µM] (inactive).
For O=C(Nc1nnc(SCc2ccc(Cl)cc2Cl)s1)C1COc2ccccc2O1 (stereo not drawn), the “activity, negative = inhibition” value was -7.07% (inactive).
O=C(NC1CCCC1)C1CC(c2ccc(F)cc2)=NO1 (stereo not drawn) was tested, and the “activity, negative = inhibition” value was 10.7% (inactive).
COc1ccc(O)c(/C=N/NC(=O)CSc2nnc(C)n2-c2ccccc2)c1 was tested, and the “activity, negative = inhibition” value was -4.14% (inactive).
With CCNc1ncc2nc(CCc3ccccc3)c(=O)n(CCC#N)c2n1 the AC50 was 0.158 µM (active).
Clc1ccc2c(NCCNC3CCCCC3)ccnc2c1 was tested, and the AC50 was 3.16 µM (active).
With CC(C)=CCC/C(C)=C/CO/N=C1/[C@H]2O[C@@H]2[C@@H](O)[C@H]2[C@H]1CCn1c(=O)n(-c3ccccc3)c(=O)n12 the activity, negative = inhibition was -3.53% [at 11.4 µM] (inactive).
With COc1ccc2c3c(ccc2c1)N[C@H](C(=O)O)CC3 the activity, negative = inhibition was 3.59% [at 11.4 µM] (inactive).
Cn1c(=O)c(-c2ccc(Cl)cc2)nc2cncnc21 was tested, and the “activity, negative = inhibition” value was 2.69% (inactive).
For O=C1CSC2(CCN(CCCN3c4ccccc4Sc4ccc(Cl)cc43)CC2)N1, the AC50 was 0.631 µM (active).
Cc1ccn2cc(CSc3ccccc3N)nc2c1 was tested, and the AC50 was 1.26 µM (active).
For N=c1ccn2c(n1)O[C@@H]1[C@@H](O)[C@H](CO)O[C@H]12, the “activity, negative = inhibition” value was 0.0096% (inactive).
With COc1cc(C2C(C#N)=C(N)OC3=C2C(=O)CCC3)c([N+](=O)[O-])cc1OC (stereo not drawn) the “activity, negative = inhibition” value was -13.7% (inactive).
CS(=O)(=O)Nc1ccc([N+](=O)[O-])cc1Oc1ccccc1 was tested, and the activity, negative = inhibition was -0.21% [at 25.6 µM] (inactive).
With O=C(NCCO)c1cc2c(s1)CCC2 the “activity, negative = inhibition” value was 23.4% (inactive).
CCOc1cc(C)ccc1OCc1nnc(SCC(=O)c2cccc([N+](=O)[O-])c2)n1C was tested, and the “activity, negative = inhibition” value was -3.48% (inactive).
O=c1c(-c2cc(F)cc(F)c2)nc2cncnc2n1Cc1ccccc1Cl was tested, and the “activity, negative = inhibition” value was -8.97% (inactive).
CN(C)c1ccc(-c2nccc(Nc3ccc(F)cc3)n2)cc1 was tested, and the AC50 was 20 µM (active).
C=CCNc1sc(C(=O)c2ccc(C)cc2)c(N)c1C#N was tested, and the “activity, negative = inhibition” value was 6.69% (inactive).
For O=C1C[C@H]2C(=O)[C@@H]1[C@@H](C(=O)O)[C@H]2C(=O)O, the activity, negative = inhibition was 11.5% [at 11.4 µM] (inactive).
With Cc1cc(C)cc(Oc2coc3cc(OC(=O)c4cccs4)ccc3c2=O)c1 the “activity, negative = inhibition” value was 3.44% (inactive).
For Cc1cccc(OCCCCCn2ccnc2)c1, the AC50 was 0.1 µM (active).
N/C(CC(=O)Nc1cc(C(F)(F)F)ccc1Cl)=N\O was tested, and the activity, negative = inhibition was 2.47% [at 11.4 µM] (inactive).
CNc1ncnc2ccc(-c3ccccc3C#N)cc12 was tested, and the “activity, negative = inhibition” value was -7.51% (inactive).
In the case of CC1CC(C)CN(C/C=C/c2ccccc2[N+](=O)[O-])C1 (stereo not drawn), the AC50 is reported as 0.631 µM (active).
